TEAD-YAP block = TEAD-YAP interaction inhibition, primary screen, TEAD-YAP interaction inhibitor project, luminescence, HEK-TIYL cells | TEAD-Gal4/YAP UAS-luciferase luminescence | inhibition, % at 9.12 µM | hit rate 1.4% among 640,000; in the data active means inhibition above about 32%;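 further: 0% = median of test compound wells and 100% = reference inhibitor wells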
GPR151 ag = activators of human GPR151, primary screen, cell-based, PathHunter beta-arrestin, luminescence; PathHunter beta-arrestin GPR151 cells; activation, % at 11.2 µM; AID 1508602, 2020; hit rate 1% among 650,000; G-protein coupled receptor 151 (Homo sapiens), Q8TDV0; in the data active means activation above about 4.9%;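 further: 0% = median of compound wells and 100% = cells with positive control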
FBW7 act = FBW7 E3 ligase activators, primary screen, biochemical, AlphaScreen, human; F-box/WD repeat-containing protein 7 (Homo sapiens), Q969H0; AlphaScreen FBW7–phospho-cyclin E peptide binding, activator screen; normalized activity (activation), % at 26.1 µM; hit rate 0.13% among 650,000; AID 1259310, 2017; in the data active means normalized activity above about 1.9%;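 further: purified mutant Fbw7 with reduced substrate affinity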
Target sequence (Q969H0 whole entry, looked up): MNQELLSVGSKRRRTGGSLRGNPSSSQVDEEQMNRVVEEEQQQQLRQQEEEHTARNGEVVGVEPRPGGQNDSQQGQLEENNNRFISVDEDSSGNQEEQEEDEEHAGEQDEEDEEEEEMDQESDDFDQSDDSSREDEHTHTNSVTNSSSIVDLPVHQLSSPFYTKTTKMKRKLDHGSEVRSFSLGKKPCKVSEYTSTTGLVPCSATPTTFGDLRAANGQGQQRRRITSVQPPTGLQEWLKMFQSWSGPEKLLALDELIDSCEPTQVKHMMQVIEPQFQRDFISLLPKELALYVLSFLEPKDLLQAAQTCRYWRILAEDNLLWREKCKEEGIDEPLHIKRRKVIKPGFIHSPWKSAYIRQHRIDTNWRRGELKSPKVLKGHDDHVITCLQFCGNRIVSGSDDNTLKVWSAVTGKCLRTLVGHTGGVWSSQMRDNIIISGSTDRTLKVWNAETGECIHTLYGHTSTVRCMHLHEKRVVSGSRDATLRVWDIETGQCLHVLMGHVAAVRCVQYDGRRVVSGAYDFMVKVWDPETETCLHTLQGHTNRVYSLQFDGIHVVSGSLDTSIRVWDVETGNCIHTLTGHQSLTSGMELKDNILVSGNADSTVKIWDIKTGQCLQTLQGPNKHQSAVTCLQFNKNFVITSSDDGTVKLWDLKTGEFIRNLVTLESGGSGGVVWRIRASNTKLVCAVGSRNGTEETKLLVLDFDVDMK
MITF primary = MITF inhibitors, primary screen, biochemical, AlphaScreen, human. hit rate 0.91% among 650,000. AlphaScreen MITF homodimerization, bead proximity signal. inhibition, % at 2.6 µM. Microphthalmia-associated transcription factor (Homo sapiens), O75030; in the data active means inhibition above about 50%;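 further: 0% = vehicle wells with protein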
GPR151 conf act = GPR151 activators, triplicate retest, confirmation, cell-based, PathHunter beta-arrestin, luminescence. shares compounds with GPR151 ag. GPR151 PathHunter beta-arrestin cells, 90 min; % of EA-reagent control over plate median. activation, % at 11.2 µM. 6,700 tested, under 10 active;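 active means mean percent activation across replicates above the confirmation screen cutoff of 4.91%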
GPR119 counter = GPR119 activators in beta-arrestin cells, counter-screen for GPR151 activator project, cell-based, PathHunter beta-arrestin, luminescence, triplicate; shares compounds with GPR151 ag; 90 min; 0 = compound-well median, 100 = enzyme-acceptor control; activation, % at 11.2 µM; hit rate 0.3% among 6,700; AID 1508611, 2020;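 active means mean percent activation in the counterscreen above 29.09%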;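 further: counterscreen on off-target GPR119 to flag nonselective hits from the GPR151 activator screen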
Numbers without * were called inactive; x = no result given; ! = not confirmed by another sample. An excerpt weighted towards active compounds, which were near 3.5% of everything screened.

SMILES	TEAD-YAP block	GPR151 ag	FBW7 act	MITF primary	GPR151 conf act	GPR119 counter
N#C/C(=C\c1ccc(-c2cc(Cl)ccc2Cl)o1)C(=O)Nc1cccc2ncccc12	x	5.7*	x	-1.1	0.1	7.6
O=C(NCc1cccs1)c1ccc(CNS(=O)(=O)c2ccc(F)cc2)cc1	-2.5	-0.3	0.1	0.0	x	x
CCC(C)C(=O)Nc1cc(OC)c(OC)cc1C(=O)O (centres undefined)	-2.6	7.1*	0.1	-0.1	-0.6	0.7
CC(NC(=O)c1cnc2scc(C(C)(C)C)n2c1=O)c1ccccc1 (centres undefined)	3.7	7.4*	-0.2	-1.8	1.3	5.5
CC(C)NC(=O)CCn1c(=O)oc2ccccc21	-7.9	8.1*	-0.1	-0.6	-0.5	-5.9
Cc1ccc(C(=O)CSc2nc(N)cc(=O)[nH]2)cc1C	-5.9	5.9*	0.0	-10.3	0.7	3.0
O=C(NCc1ccco1)C(c1ccco1)N(C(=O)c1cccs1)c1cccnc1 (centres undefined)	-5.5	1.0	0.0	-5.0	x	x
C=CCN(c1ccccc1)S(=O)(=O)c1ccc(N2C(=O)CCC2=O)cc1	10.5	-0.5	-0.2	4.1	x	x
Nc1ncc(Br)cc1S(=O)(=O)N1CCN(C2CCCCC2)CC1	3.6	12.6*	0.2	4.3	1.0	9.7
O=C(Nc1ccc2[nH]ncc2c1)[C@@H]1CCCN1C(=O)C(O)c1ccc(Cl)cc1 (some centres undefined)	-0.3	5.2*!	0.0	10.5	-0.3	5.5
COc1ccc(OCC(=O)O/N=C(\N)c2ccc(OC)c(OC)c2)cc1	6.9	8.2*	-0.3	-9.4	0.4	9.9
CC(=O)c1cccc(-c2cnc3c(NCC4CC4)nccn23)c1	-61.1	-0.3	-0.8	7.1	x	x
CCN(C(=O)C1CCC1)c1nnc(-c2cccc(C)c2)s1	-33.0	-0.2	0.1	-10.1	x	x
NC(=O)c1ccccc1NC(=O)CCn1c(=O)oc2ccccc21	3.7	5.0*	-0.2	4.3	0.3	7.4
FC(F)(F)c1ccc(Cn2cnc3c(NCc4ccccc4)nc(-c4ccc(N5CCOCC5)nc4)nc32)cc1	10.9	1.4	-0.1	7.3	x	x
CC1CCCC(NC(=O)c2ccc(CNS(=O)(=O)c3ccc(F)cc3)cc2)C1C (centres undefined)	-5.2	6.3*	-0.2	-2.7	0.0	-10.4
Cc1[nH]c(-c2ccc(F)cc2)cc1C(=O)N1CCCC1	-5.9	4.6	-0.2	2.2	x	x
COC(=O)c1ccc(NC(=O)CC2C(=O)N(C)C(=S)N2CCc2ccc(OC)c(OC)c2)cc1 (centres undefined)	3.1	-0.7	0.0	2.4	x	x
CCN(CC)C(=O)c1sc(NC(=O)COc2ccccc2C)c(C#N)c1C	0.8	0.8	0.1	17.7	x	x
O=C(O)CCCC(=O)N1CCc2cc(S(=O)(=O)N3CCCc4ccccc43)ccc21	-0.2	3.6	-0.1	4.5	x	x
CCOc1cc(C(=O)Nc2ccc(S(=O)(=O)Nc3nc(C)cc(C)n3)cc2)cc(OCC)c1OCC	-2.0	-0.6	-0.1	-4.5	x	x
COCCCNC(=O)CN(c1cc(Cl)ccc1Cl)S(C)(=O)=O	-6.0	10.6*	0.0	3.4	0.0	-8.8
O[C@@H]1CCCC[C@@H]1c1ccccn1	6.8	2.1	0.0	-0.2	x	x
COc1cc([N+](=O)[O-])cc2c1NC(c1cccnc1)C1CC=CC21 (centres undefined)	0.3	5.2*	-0.4	6.7	-0.4	-7.2
Cn1cc(-c2cnc3c(n2)[nH]c(=O)n3CC2CC2)cn1	5.1	7.7*	0.2	21.8	0.7	7.8
Cc1ccc(S(=O)(=O)/N=C2/NC(=O)/C(=C/c3ccco3)S2)cc1	0.5	1.0	0.0	8.6	x	x
O=C(Nc1cc2ccccc2cc1NC(=O)c1ccc(Cl)cc1)c1ccc(Cl)cc1	-4.0	5.6*	-0.1	2.0	1.4	19.2
C#CCn1c(=NC(=O)C2CC2)sc2cc(S(C)(=O)=O)ccc21	3.0	6.5*	0.5	-12.5	-0.7	1.0
Cc1cc2cc(CN(CCCO)C(=O)Nc3ccccc3)c(=O)[nH]c2cc1C	7.5	0.0	0.1	15.2	x	x
CC(C)N(CCNc1nc(N2CCC(N3CCOCC3)CC2)nc2c1ncn2C1CCCCC1)C(C)C	2.9	14.3*	-0.1	9.7	1.0	5.9
